# Data published in the supplement of paper PMC6897291.
# Columns and labels:
# U-2932 [1] = experiment: growth inhibition by drug alone (1 - RLU/untreated control) (fraction); higher = stronger inhibition; conditions: 177Lu-lilotomab satetraxetan 0 ug/ml
# Summary of the method: (§1)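 RIVA or U-2932 cells were left untreated or pretreated for 18 h with a radiolabelled anti-CD37 antibody conjugate (~600 MBq/mg) at 0.5 µg/ml for RIVA or 1 µg/ml for U-2932. The cells were then washed and seeded at 3,000 cells/well on plates pre-printed with the Selleck Cambridge Cancer Compound library, dosed at 10/100 nM for RIVA and 10/1,000 nM for U-2932. From day 3, RealTime-Glo luminescence was read daily after 1 h at 37°C. Growth inhibition was taken as one minus RLU over the mean of the untreated no-drug wells, of which there were 48 per plate.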
# RIVA [2] = experiment: as above; conditions: 177Lu-lilotomab satetraxetan 0 ug/ml
# Summary of the method: as §1
# U-2932 [3] = experiment: growth inhibition by drug plus 177Lu-lilotomab satetraxetan (1 - RLU/untreated control) (fraction); higher = stronger inhibition; conditions: 177Lu-lilotomab satetraxetan 1 ug/ml
# Summary of the method: as §1
# RIVA [4] = experiment: as above; conditions: 177Lu-lilotomab satetraxetan 0.5 ug/ml
# Summary of the method: as §1
SMILES,"growth inhibition by drug alone (U-2932 [1]; 10 nM, time (day): 3)","growth inhibition by drug alone (U-2932 [1]; 10 nM, time (day): 4)","growth inhibition by drug alone (U-2932 [1]; 10 nM, time (day): 5)","growth inhibition by drug alone (U-2932 [1]; 10 nM, time (day): 6)","growth inhibition by drug alone (U-2932 [1]; 1000 nM, time (day): 3)","growth inhibition by drug alone (U-2932 [1]; 1000 nM, time (day): 4)","growth inhibition by drug alone (U-2932 [1]; 1000 nM, time (day): 5)","growth inhibition by drug alone (U-2932 [1]; 1000 nM, time (day): 6)","growth inhibition by drug alone (RIVA [2]; 10 nM, time (day): 3)","growth inhibition by drug alone (RIVA [2]; 10 nM, time (day): 4)","growth inhibition by drug alone (RIVA [2]; 10 nM, time (day): 5)","growth inhibition by drug alone (RIVA [2]; 10 nM, time (day): 6)","growth inhibition by drug alone (RIVA [2]; 100 nM, time (day): 3)","growth inhibition by drug alone (RIVA [2]; 100 nM, time (day): 4)","growth inhibition by drug alone (RIVA [2]; 100 nM, time (day): 5)","growth inhibition by drug alone (RIVA [2]; 100 nM, time (day): 6)","growth inhibition by drug plus 177Lu-lilotomab satetraxetan (U-2932 [3]; 10 nM, time (day): 3)","growth inhibition by drug plus 177Lu-lilotomab satetraxetan (U-2932 [3]; 10 nM, time (day): 4)","growth inhibition by drug plus 177Lu-lilotomab satetraxetan (U-2932 [3]; 10 nM, time (day): 5)","growth inhibition by drug plus 177Lu-lilotomab satetraxetan (U-2932 [3]; 10 nM, time (day): 6)","growth inhibition by drug plus 177Lu-lilotomab satetraxetan (U-2932 [3]; 1000 nM, time (day): 3)","growth inhibition by drug plus 177Lu-lilotomab satetraxetan (U-2932 [3]; 1000 nM, time (day): 4)","growth inhibition by drug plus 177Lu-lilotomab satetraxetan (U-2932 [3]; 1000 nM, time (day): 5)","growth inhibition by drug plus 177Lu-lilotomab satetraxetan (U-2932 [3]; 1000 nM, time (day): 6)","growth inhibition by drug plus 177Lu-lilotomab satetraxetan (RIVA [4]; 10 nM, time (day): 3)","growth inhibition by drug plus 177Lu-lilotomab satetraxetan (RIVA [4]; 10 nM, time (day): 4)","growth inhibition by drug plus 177Lu-lilotomab satetraxetan (RIVA [4]; 10 nM, time (day): 5)","growth inhibition by drug plus 177Lu-lilotomab satetraxetan (RIVA [4]; 10 nM, time (day): 6)","growth inhibition by drug plus 177Lu-lilotomab satetraxetan (RIVA [4]; 100 nM, time (day): 3)","growth inhibition by drug plus 177Lu-lilotomab satetraxetan (RIVA [4]; 100 nM, time (day): 4)","growth inhibition by drug plus 177Lu-lilotomab satetraxetan (RIVA [4]; 100 nM, time (day): 5)","growth inhibition by drug plus 177Lu-lilotomab satetraxetan (RIVA [4]; 100 nM, time (day): 6)"
O=C(O)C(Cc1c[nH]c2ccccc12)N1C(=O)c2ccccc2C1=O (stereo not drawn),0.0147,0.0153,-0.0484,-0.236,-0.0782,-0.0484,-0.0679,-0.115,-0.0918,-0.166,-0.249,-0.485,-0.231,-0.283,-0.253,-0.339,-0.0896,-0.0477,-0.032,0.0338,-0.157,-0.0639,-0.0646,-0.0481,0.311,0.457,0.475,0.497,0.275,0.394,0.397,0.381
CC(C)OC(=O)C1=CN(C(=O)c2ccc(F)c(F)c2)CC(C)(C)c2c1[nH]c1ccccc21,0.0404,-0.0052,-0.0866,-0.191,-0.0177,-0.00403,-0.0481,-0.039,0.0268,0.00242,0.00693,-0.0298,-0.161,-0.106,-0.145,-0.234,0.0558,0.102,0.14,0.204,0.038,0.085,0.0862,0.162,0.587,0.594,0.614,0.598,0.546,0.595,0.608,0.597
CCC(C)(C)C(=O)O[C@H]1C[C@@H](C)C=C2C=C[C@H](C)[C@H](CC[C@@H]3C[C@@H](O)CC(=O)O3)[C@H]21 [Simvastatin (Zocor)],-0.0841,-0.0759,-0.00492,0.136,-0.019,-0.0256,-0.0695,-0.0808,-0.198,-0.217,-0.225,-0.276,-0.024,-0.0809,-0.115,-0.175,-0.0665,-0.0212,-0.00846,0.124,-0.0261,-0.0186,-0.0188,0.0898,0.493,0.554,0.575,0.582,0.469,0.494,0.501,0.48
Cc1ccc(C(=O)N(CCCN)[C@@H](c2oc3cc(Cl)ccc3c(=O)c2Cc2ccccc2)C(C)C)cc1,0.962,0.968,0.974,0.977,0.962,0.97,0.976,0.98,0.945,0.955,0.965,0.967,0.918,0.938,0.95,0.957,0.964,0.974,0.981,0.984,0.968,0.976,0.982,0.985,0.963,0.976,0.981,0.985,0.953,0.973,0.979,0.981
